These sequences were tested against SLC22A8 (assay: pooled miR-30 sensor sort-seq; sequence = guide strand). Details: shRNA.
Sequence TTGAAGACAGCCACCCGCCGGA has a sensor-assay potency score (higher = more potent) of -0.0956. Work on AACTATAGTAGGCAAAACCGGT yielded a sensor-assay potency score (higher = more potent) of -1.07. TTTCCAGACAAGACCAACCAGC showed a sensor-assay potency score (higher = more potent) of -0.636. For TTTGTTGGAGTTGCACACCAAG, the sensor-assay potency score (higher = more potent) was -1.22. TAATTCACTTGTGTAGAGGAAG showed a sensor-assay potency score (higher = more potent) of -0.618. Sequence TTCCACATTCAAGATGACGGTG has a sensor-assay potency score (higher = more potent) of -0.373. Sequence TTCTTCCACACCCATAGCCAAA has a sensor-assay potency score (higher = more potent) of -1.71. TTGCACACCAAGTCCCACTCTG showed a sensor-assay potency score (higher = more potent) of 0.471. TTGAGTTTGAGCTCCTCCAAGC gave a sensor-assay potency score (higher = more potent) of -1.05. Work on TATAGTAGGCAAAACCGGTAGC yielded a sensor-assay potency score (higher = more potent) of 0.235. With TTCACTTGTGTAGAGGAAGAGG the sensor-assay potency score (higher = more potent) was -0.683. For TCTGTCACAATGGAGTCCTTGG, the sensor-assay potency score (higher = more potent) was -1.04.

Each sequence was assayed against SLC23A2 in the same assay as above. Details: shRNA.
Sequence TATGGAACCTTAAACCACGGGG has a sensor-assay potency score (higher = more potent) of -0.198. TTCCGTAGTGTAGATCGCCATG showed a sensor-assay potency score (higher = more potent) of -1.38. For TTCTTGGATTTATAAATCGGGA, the sensor-assay potency score (higher = more potent) was -1.08. Work on TTCAACACTTGATCGATTCCTG yielded a sensor-assay potency score (higher = more potent) of 0.272. TAAATCATGTCTGATCGCTGGG showed a sensor-assay potency score (higher = more potent) of 0.763. Work on TTGTCTGTAGCAAAGTAGTGAT yielded a sensor-assay potency score (higher = more potent) of -0.911. For TAAATCAATGAACTGCAGGTTA, the sensor-assay potency score (higher = more potent) was 0.267. With TATGCCATCAAGAACACAGGAG the sensor-assay potency score (higher = more potent) was 0.397. TATAAATCATGTCTGATCGCTG gave a sensor-assay potency score (higher = more potent) of 0.473. TAATACTAGGAATATTGTCAGC gave a sensor-assay potency score (higher = more potent) of -0.987. TTCTGTCTGAGGTAACTTGGAA was tested, and the sensor-assay potency score (higher = more potent) was -0.6. TTCTGTTGAACTTCCAGCCTCC gave a sensor-assay potency score (higher = more potent) of 0.654.

Each sequence was assayed against SLC25A18 in the same assay as above. Details: shRNA.
Work on TTTCAGAACATCTAGAGGCGTC yielded a sensor-assay potency score (higher = more potent) of 0.0336. In the case of TTGAGGTAGCACTACAACGCAG, the sensor-assay potency score (higher = more potent) is reported as -1.18. TTGGTCTCAAACTAGGTGCTGA gave a sensor-assay potency score (higher = more potent) of -0.0245. In the case of TGAGGTAGCACTACAACGCAGA, the sensor-assay potency score (higher = more potent) is reported as -0.364. Work on TCAAACTAGGTGCTGACTCTGA yielded a sensor-assay potency score (higher = more potent) of -0.384. For TTAAAATACAGAAACAACCCTT, the sensor-assay potency score (higher = more potent) was 0.611. TAAAATACAGAAACAACCCTTC was tested, and the sensor-assay potency score (higher = more potent) was 0.73. Sequence TTAACAATGCTAAATCCTCAAG has a sensor-assay potency score (higher = more potent) of -1.35. TTCGAGTTTTCAGAACATCTAG was tested, and the sensor-assay potency score (higher = more potent) was -0.224. Work on TTAAGGTTGGCAAACAGTGGGA yielded a sensor-assay potency score (higher = more potent) of -0.285. For TTCTATTGTGACTACCTGTTAA, the sensor-assay potency score (higher = more potent) was -0.81. Work on TCGAGTTTTCAGAACATCTAGA yielded a sensor-assay potency score (higher = more potent) of -0.0433.
Also: reference of the scale not given here.
